Laboratory results taken from PubChem BioAssay (NCI).
About 83,000 compounds went through this panel and 20% of them were active in at least one assay; those are over-represented in the sample as a whole.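 Step 1: grow cells in 96-well plates. Step 2: add test compound at a single concentration. Step 3: incubate 48 h. Step 4: record percent growth.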 Values without a mark were called inactive. Calls of active or inactive are those of the source. Rule for the calls: active = growth percent below 10; inactive = the rest.

Experiments:
Test in all cases: NCI-60 one-dose screen, 48 h (100 = growth as untreated, 0 = no growth, -100 = all killed)
Settings in all cases: 10 µM unless noted
[1] = tested on: SK-MEL-2 melanoma
[2] = tested on: EKVX NSCLC
[3] = tested on: SN12C renal
[4] = tested on: UO-31 renal
[5] = tested on: TK-10 renal
[6] = tested on: ACHN renal
[7] = tested on: CAKI-1 renal
[8] = tested on: A498 renal
[9] = tested on: CCRF-CEM leukemia
[10] = tested on: MOLT-4 leukemia
[11] = tested on: SR leukemia
[12] = tested on: RPMI-8226 leukemia
[13] = tested on: OVCAR-8 ovarian
[14] = tested on: OVCAR-5 ovarian
[15] = tested on: OVCAR-4 ovarian
[16] = tested on: SK-OV-3 ovarian
[17] = tested on: IGROV1 ovarian
[18] = tested on: OVCAR-3 ovarian
[19] = tested on: HS 578T breast
[20] = tested on: NCI/ADR-RES ovarian

Compound	growth [1]	growth [2]	growth [3]	growth [4]	growth [5]	growth [6]	growth [7]	growth [8]	growth [9]	growth [10]	growth [11]	growth [12]	growth [13]	growth [14]	growth [15]	growth [16]	growth [17]	growth [18]	growth [19]	growth [20]
Oc1c(CN2CCOCC2)cc(COCc2ccccc2)c2cccnc12	36.9%	92.5%	39.9%	6.45% (active)	31.1%	12.6%	13.5%	49.7%	11.7%	15.3%	13.4%	29.1%	14.5%	37.8%	24.5%	9.56% (active)	16.2%	19.7%	68.4%	7.42% (active)
CC1(C)CC[C@]2(CO)CC[C@]3(C)[C@H](CC[C@@H]4[C@@]5(C)CCCNC(C)(C)[C@@H]5CC[C@]43C)[C@H]2[C@H]1O	102%	95.2%	86.2%	72.6%	86.5%	101%	95.3%	93.4%	61.2%	54.1%	10.5%	31.4%	95%	92.8%	89.7%	92.5%	82.3%	94.3%	83.5%	93.1%
Cc1ccc(S(=O)(=O)c2nc(-c3ccccc3)oc2Sc2nc3ccccc3s2)cc1	88.6%	97.1%	61.4%	64.3%	111%	96.8%	91.5%	80.4%	23.6%	12.3%	15.5%	56.7%	60%	124%	55.5%	116%	80%	77.9%	101%	70.7%
COc1cccc(CCNc2ncnc3c2ncn3Cc2nnc3c4ccccc4c(Cl)nn23)c1	20.2%	73.9%	46.9%	25.2%	67.4%	24.9%	18.3%	83.4%	34%	20.8%	33.5%	48.8%	40.3%	102%	57.5%	3.23% (active)	40%	64%	40.8%	40.7%
COc1ccc(/C=C2\COc3ccc(O)cc3C2=O)cc1	109%	105%	92.5%	72.7%	104%	98.9%	89.4%	110%	3.13% (active)	74.5%	15.8%	-0.495% (active)	95.3%	102%	104%	128%	99.6%	114%	104%	98.5%
O=C(c1c[nH]c2ccccc12)c1n[nH]c(=S)n1-c1cccc(Br)c1	85.9%	70.9%	96.3%	86.6%	106%	100%	77.2%	118%	90.6%	90.2%	76.8%	84.1%	93.5%	89.7%	87.1%	91.8%	60.6%	86.4%	93.8%	106%
Cn1c(=O)c2[nH]c(SCC(=O)Nc3ccc(C(=O)/C=C/c4ccccc4Cl)cc3)nc2n(C)c1=O	126%	87.9%	97.7%	92.7%	104%	99%	98.1%	85.6%	79.5%	87.4%	78.1%	82.2%	95%	101%	88.3%	97.3%	100%	94.7%	95.5%	101%
N#Cc1cccc(C2C3=C(COC3=O)N(CCO)c3cc4c(cc32)OCO4)c1 (stereo not drawn)	26.8%	51.8%	44.2%	43.4%	50%	39.2%	29.7%	11.9%	7.91% (active)	24.8%	15.3%	19.2%	35.6%	69.5%	70.9%	23%	42.1%	3.12% (active)	20.2%	57.3%
Cc1ccc(C2CC(c3nc(-c4ccc(Cl)cc4)oc3C)=NN2C(=O)c2ccncc2)cc1 (stereo not drawn)	92.9%	91.3%	86.8%	58.2%	106%	87.3%	69.2%	82.6%	90.7%	64.7%	92.9%	83.2%	90.4%	107%	82.5%	92.3%	70.7%	90.7%	83.1%	88.1%
Cc1ccc(CNc2c3ccccc3nc3ccccc23)cc1	42.7%	37.9%	24.9%	12%	35.8%	14%	18.6%	7.64% (active)	20.9%	4.29% (active)	-0.81% (active)	-11% (active)	21.8%	38.1%	24.5%	46.9%	19.4%	34.1%	38.5%	26.1%
CSC1=Nc2c(c(C)c(-c3ccccc3)n2CCCC(=O)O)C2=NC(=O)C[C@H](C)N12	107%	92.8%	122%	88.6%	118%	121%	103%	128%	98.4%	104%	114%	93.6%	110%	107%	93%	130%	97.5%	119%	98.1%	104%
COC(=O)c1nc(-c2ccccc2)oc1S(=O)(=O)NCC(c1ccc(Cl)cc1)N1CCOCC1 (stereo not drawn)	80.9%	96.7%	81.2%	60%	62.3%	64.7%	71.2%	90.4%	-21% (active)	7.96% (active)	1.88% (active)	7.86% (active)	65%	77.7%	86.2%	97%	61.1%	35.1%	85.8%	97.9%
CCOC(=O)C(Cc1ccc(OC)cc1)C(=O)OCC	43.4%	69.3%	40%	46.7%	46.6%	44.7%	-14.2% (active)	54.5%	14.3%	37.7%	11.6%	0.799% (active)	26.4%	72%	56.4%	50%	28.1%		6.32% (active)	
CCOC(=O)/C=C1\S/C(=N\Nc2cc(=O)[nH]c3ccccc23)N(c2ccccc2)C1=O	110%	104%	98.9%	77.6%	117%	102%	92.8%	125%	101%	103%	96.6%	112%	100%	101%	84.3%	101%	105%	104%	101%	101%
CCOC(=O)C(=Cc1ccc(-c2ccccc2)cc1)C(=O)OCC	51.8%	95%	67.3%	55.4%	66%	34%	85.6%	108%	1.19% (active)	-3.57% (active)	4.01% (active)	-3.52% (active)	19.7%	71%	75.5%	95.6%	50.5%	52.8%	39.7%	19.6%
